Only a selection was taken, and hits are over-represented in it overall.
Cycloheximide cs: counter-screen hit for Shiga toxin inhibitors, cycloheximide | cell reporter, cycloheximide protein synthesis inhibition counterscreen | max response, % | 300,000 tested, 12% active | AID 2314; in the data active = max response mostly above about 13%, no sharp cut-off; inactive = mostly below about 14%; note: read at 38.3 µM for the half of the compounds with a filed dose; 0% is about no effect
Giardia FBPA inh: Giardia lamblia aldolase inhibition | A8B2U2 | purified Giardia FBPA | Potency, µM (doses to about 59.6 µM), for the others: top-dose activity, negative = inhibition, most hits filed as inhibitors | 290,000 tested, 0.71% active; note: potency is the fitted concentration of half-maximal effect; % is set by controls: 0 for no effect and ±100 for the full control effect; nearly all actives have a fitted effect of over 55% in size
Target sequence (A8B2U2 whole entry, looked up): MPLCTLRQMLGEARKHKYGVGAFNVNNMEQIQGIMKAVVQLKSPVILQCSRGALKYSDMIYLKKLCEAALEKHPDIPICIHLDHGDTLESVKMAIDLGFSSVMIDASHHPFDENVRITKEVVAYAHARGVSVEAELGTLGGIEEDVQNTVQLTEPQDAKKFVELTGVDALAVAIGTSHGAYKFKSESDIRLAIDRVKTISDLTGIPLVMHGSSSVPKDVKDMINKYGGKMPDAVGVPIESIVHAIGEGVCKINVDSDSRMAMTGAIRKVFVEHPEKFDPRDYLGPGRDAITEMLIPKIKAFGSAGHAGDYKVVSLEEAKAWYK
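Giardia FBPA (40 nM reagent) was preincubated 10 min at RT with compound (up to 57.5 uM final), then substrate plus GAPDH/TPI/NAD/arsenate coupling system with diaphorase/resazurin was added; resorufin fluorescence (525/598 nm) was read after 20 min.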
RE007 growth inh: less growth of the S. pombe RE007 Vpr strain. S. pombe RE007 Vpr strain, BacTiter-Glo ATP luminescence, 24 h. Potency, µM (top dose mostly 92.2 µM), inactives show top-dose activity change, negative = less growth, usual class: inhibitors. 360,000 tested, 0.21% active; active = well fitted falling curve with a large enough effect; inconclusive = small, poorly fitted or top-dose-only effect; inactive = no such curve, though single readings can be large or run the other way; note: potency is the fitted concentration of half-maximal effect; % is set by controls: 0 for no effect and ±100 for the full control effect; nearly all actives have a fitted effect of over 50% in size
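Fission yeast RE007 carrying one integrated HIV-1 vpr copy, seeded at OD 0.01 in PMG+AL medium with 23 nL pinned compound. Grown 24 h at 30 degrees; viability read by BacTiter-Glo luminescence after 5 min.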
Tb PYK inh: T. brucei pyruvate kinase inhibition; TbPYK enzyme, Kinase-Glo Plus ATP luminescence, 45 min; Potency, µM (doses to about 76.8 µM), for inactives: at the highest dose activity, negative = inhibition, actives largely listed as inhibitors; Q57TT1; 410,000 tested, 0.12% active; note: potency is the fitted concentration of half-maximal effect; % is set by controls: 0 for no effect and ±100 for the full control effect; nearly all actives have a fitted effect of over 50% in size
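Readout: single end-point luminescence (Kinase-Glo Plus, 10 min). Reaction conditions were TbPYK/substrate plus 130 uM ADP, 45 min at RT, pH 7.2 TEA buffer. No-enzyme wells served as controls, and data were normalized before concentration-response fitting.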
LmPK inhibitor: LmPK (Leishmania mexicana) enzyme inhibition; Q27686; purified LmPK, Kinase-Glo ATP luminescence, 1 h; Potency, µM (top dose mostly 57.5 µM), for the others: top-dose activity change, negative = inhibition, usual class: inhibitors; 290,000 tested, 0.37% active; AID 1721; note: potency is the fitted concentration of half-maximal effect; % is set by controls: 0 for no effect and ±100 for the full control effect
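Purified LmPK (0.1 nM) with 0.5 mM PEP and 0.1 mM ADP in imidazole buffer pH 7.2 with MgCl2/KCl, 1 h at room temperature. ATP formed was read by luciferase luminescence and normalized to no-enzyme and uninhibited controls.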
Shiga inhibitor: inhibitors of Shiga toxin in Vero cells; inhibition, % at 38.7 µM; 290,000 tested, 9.2% active; Vero cells, Shiga toxin protein synthesis inhibition reporter; in the data active = inhibition mostly above about 28%, no sharp cut-off; inactive = mostly below about 43%; note: 0% is about no effect
* = called active by the depositor; ? = inconclusive; . = not tested or not shown; [ ] = dose if it differs, or a comment. Unless noted, calls come from the whole dose curve; as a rule, active = well fitted curve in the direction sought with a large enough effect; inconclusive = small, poorly fitted or top-dose-only effect, or another doubt; inactive = no such curve, though single readings can be large; an effect the other way counts as inactive or inconclusive.

SMILES	Cycloheximide cs	Giardia FBPA inh	RE007 growth inh	Tb PYK inh	LmPK inhibitor	Shiga inhibitor
O=C(Nc1cccs1)NC1CCCC1	25*	12%	22%	-8%	4%	95
COC(=O)/C(=C/c1cccc([N+](=O)[O-])c1)NC(=O)c1ccc(OC)cc1	53*	-1%	3%	-2%	3%	76*
O=C(Nc1ccc(Cl)cc1)N1CCCC1	14*	1%	-27%	4%	-2%	36
COc1ccc2c(c1)C(=O)[C@@H](OC(=O)NCCc1ccc(OC)c(OC)c1)[C@H](c1ccc(OC)c(Br)c1)O2	.	1%	.	.	.	.
c1ccc(C(OC2CCCN(CCc3ccc4c(c3)OCO4)C2)c2ccccc2)cc1 (configuration not stated)	-4	1%	.	4%	.	16
O=C(Nc1cccc(C(F)(F)F)c1)c1ccc(F)c(S(=O)(=O)N2CCc3ccccc3C2)c1	.	.	.	9%	.	.
Cc1nc(C(F)(F)F)ccc1C(=O)Nc1ccccc1F	21	0%	-11%	0%	4%	0
Cc1cc(C)n(CC(O)COc2ccc(Cl)cc2Cl)n1 (configuration not stated)	30*	1%	-3%	3%	-4%	29*
CCOC(=O)Nc1nc2ccccc2s1	31*	-2%	-1%	1%	-11%	66*
COc1cccc(C(=O)Nc2cc(C(=O)NCCc3ccccc3)ccc2Cl)c1	20*	-2%	-4%	1%	2%	34
CC(=O)c1nc(-c2ccccc2)sc1C	26	4%	-9%	1%	2%	77*
CS(=O)(=O)N1CCC2(CCN(Cc3ccc(C#N)cc3)CC2)CC1	.	2%	.	-8%	.	.
Cc1ccc(CNc2ccc(-c3nc(-c4ccco4)no3)cc2[N+](=O)[O-])cc1	.	.	.	0%	.	.
O=C(CSc1ccc2nnc(CCNS(=O)(=O)c3ccccc3)n2n1)Nc1ccccc1C(F)(F)F	.	.	.	3%	.	.
Nc1ccccc1C(=O)N1CCc2ccccc21	26*	6%	1%	5%	-7%	69*
COc1cc(/C=N/NC(=O)c2ccncc2)ccc1OCC(=O)Nc1cccc([N+](=O)[O-])c1	1	-9%	2%	2%	4%	-6
COc1ccc2nc(NC(=O)CSc3nnc(C)n3N)sc2c1	35*	2%	2%	-8%	-17%	51*
COC(=O)c1c(NC(=O)COc2cc(C)c(Cl)c(C)c2)sc2c1CCCC2	.	.	.	2%	.	.
Cc1ccc(O)c(N=Cc2ccc(C)s2)c1	37*	?	?	0%	-4%	52*
O=C(CSc1ncc(-c2ccccc2)n1-c1ccccc1)NCc1ccco1	9	0%	3%	-13%	-4%	11
O=C(Nc1ccc(CN2CCOCC2)cc1)c1ccc(Cl)cc1	33*	-6%	-12%	0%	0%	36*
Cc1cc(-n2c(C)cc(C(=O)CSc3ncnc4ccccc34)c2C)no1	1	?	-20%	-6%	6%	16
COc1ccccc1NC(=O)c1sc2nc(C)c(C(=O)Nc3ccc(C)cc3C)c(-c3cccs3)c2c1N	.	.	.	1%	.	.
CN(C)C(CNC(=O)CCS(=O)(=O)c1ccccc1)c1ccccc1 (configuration not stated)	9	9%	-2%	-7%	1%	15
CCOc1cc(/C=N/NC(=O)c2ccc3c(c2)OCCO3)cc(Br)c1O	12*	-4%	-4%	-5%	10%	77*
SMILES	Cycloheximide cs	Giardia FBPA inh	RE007 growth inh	Tb PYK inh	LmPK inhibitor	Shiga inhibitor
Cc1ccc(CNC(=O)CN2Cc3ccccc3C2=O)cc1	.	.	.	-13%	.	.
O=C(N/N=C/c1ccsc1)c1ccc2ccccc2n1	41*	-13%	-20%	-7%	-1%	74*
NC(=O)c1ccccc1N/C=C/C(=O)c1ccc(F)cc1	56*	-7%	.	-15%	8.9µM*	98*
CCc1ccc(CNC(=O)CN2C(=O)c3cccnc3Oc3ccc(Cl)cc32)cc1	.	.	.	-11%[15.4 µM]	.	.
Cc1cc(NC(=O)c2ccccc2)sc1C	33*	4%	?	3%	13µM*	56*
O=C(NC1CCCN(Cc2ccc(Cl)cc2)C1)c1cccc(N2CCCC2=O)c1 (configuration not stated)	-2	.	-14%	-4%	-11%	-30
CCc1cc(C(=O)N2CCCC(CNC(=O)c3ccc(-c4ccccc4)cc3)C2)no1 (configuration not stated)	14*	-9%	-9%	0%	-8%	15
